# Hits are enriched below; roughly 3.1% of the tested compounds scored in any of these assays.
# Tau fluor counter: Counterscreen qHTS for Inhibitors of Tau Fibril Formation, Fluorescence Polarization; hit rate 0.93% among 280,000; tau K18 P301L Alexa594 fluorescence, heparin fibrillization; Potency, µM (doses to about 57.7 µM), inactives show top-dose activity change, negative = decrease; further: nearly all actives have a fitted effect of over 55% in size
#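 Human tau K18 P301L (15 uM unlabeled, 0.24 uM Alexa 594-labeled) in 100 mM sodium acetate pH 7 with 20 uM heparin, 6 hr at 37 C. ThT 30 uM added, 1 hr ambient; Alexa 594 FP and total fluorescence read at 555/632 nm.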
# TRb-SRC2 inh: qHTS for Inhibitors of the Interaction of Thyroid Hormone Receptor and Steroid Receptor Coregulator 2; AID 1469, 2008; TRbeta-SRC2 peptide binding, fluorescence polarization; receptor liganded with 1 µM T3; Thyroid hormone receptor beta (Homo sapiens), P10828; hit rate 0.065% among 280,000; Potency, µM (titrated, usually from 106 µM), inactives show top-dose activity change, negative = inhibition, most hits filed as inhibitors;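 further: plate controls were bound peptide for no effect and peptide without receptor for full effect; nearly all actives have a fitted effect of over 50% in size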
# Target sequence (P10828 whole entry, looked up): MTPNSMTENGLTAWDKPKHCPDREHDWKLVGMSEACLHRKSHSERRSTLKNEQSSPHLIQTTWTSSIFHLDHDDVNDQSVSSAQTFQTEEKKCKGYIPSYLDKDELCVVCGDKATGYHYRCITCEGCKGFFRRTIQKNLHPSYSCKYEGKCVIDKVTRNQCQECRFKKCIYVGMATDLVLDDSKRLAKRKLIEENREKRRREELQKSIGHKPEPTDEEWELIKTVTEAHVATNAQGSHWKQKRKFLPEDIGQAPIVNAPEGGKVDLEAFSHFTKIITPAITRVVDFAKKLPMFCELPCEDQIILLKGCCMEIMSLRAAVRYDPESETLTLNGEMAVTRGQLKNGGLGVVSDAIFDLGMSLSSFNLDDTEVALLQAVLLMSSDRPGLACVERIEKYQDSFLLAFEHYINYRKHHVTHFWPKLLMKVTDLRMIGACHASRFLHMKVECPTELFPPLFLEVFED
#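 A fluorescence polarization screen tested compounds at multiple concentrations against complex formation between 0.6 uM TRb ligand-binding domain and 20 nM Texas Red SRC2 peptide, with 1 uM T3 present; readout after 5 hr.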
# TR SRC2 fluor cs: Total Fluorescence Counterscreen for Inhibitors of the Interaction of Thyroid Hormone Receptor and Steroid Receptor Coregulator 2; TRb/SRC2 Texas Red total fluorescence interference; Potency, µM (series often up to 106 µM), for inactives: at the highest dose fluorescence change, negative = quenching; hit rate 0.29% among 280,000; AID 1479, 2009; active means well fitted curve in either direction with a large enough effect; inconclusive means small, poorly fitted or top-dose-only effect
#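 Human TRb ligand-binding domain at 0.6 uM with 20 nM Texas Red SRC2 peptide in Tris buffer containing 1 uM T3 and 5% DMSO, incubated with compound 5 h at ambient temperature. Total fluorescence (555/632 nm) calculated as parallel + 2 × perpendicular.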
# Tau fibril FP: qHTS for Inhibitors of Tau Fibril Formation, Fluorescence Polarization; AID 1468, 2008; Potency, µM (top dose mostly 57.7 µM), for inactives: top-dose activity, negative = inhibition, actives largely listed as inhibitors; K18 P301L tau heparin fibrillization, Alexa594 FP, 6 h; Microtubule-associated protein tau (Homo sapiens), P10636; hit rate 0.39% among 280,000; further: nearly all actives have a fitted effect of over 55% in size
# Target sequence (P10636 561-689 P618L limits assumed): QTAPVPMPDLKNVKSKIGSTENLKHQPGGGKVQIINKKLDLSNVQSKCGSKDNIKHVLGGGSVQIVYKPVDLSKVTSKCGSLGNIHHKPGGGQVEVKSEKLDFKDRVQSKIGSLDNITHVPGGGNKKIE
#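 FP of Alexa 594-tau after heparin (20 uM) induction. Substrate: human K18 P301L, 15 uM unlabeled, 0.24 uM labeled. Buffer 100 mM sodium acetate pH 7. 6 hr, 37 C.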
# Tau fibril ThT: qHTS for Inhibitors of Tau Fibril Formation, Thioflavin T Binding; Microtubule-associated protein tau (Homo sapiens), P10636; recombinant tau K18 P301L, heparin-induced fibrillization, ThT fluorescence; Potency, µM (titrated, usually from 57.4 µM), inactives show top-dose activity, negative = inhibition, usual class: inhibitors; hit rate 2.1% among 270,000; AID 1460, 2008; further: nearly all actives have a fitted effect of over 55% in size
#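 Fibril formation assay: tau K18 P301L at 15 uM with trace Alexa 594 label, heparin inducer 20 uM, pH 7 sodium acetate buffer, 37 C for 6 hr; endpoint ThT signal.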
# The depositor's hits bear a star; ? = inconclusive; · = not tested or not shown; [ ] = remark or other dose. Unless noted, the call rests on the fitted dose curve; in most records, active means well fitted curve in the direction sought with a large enough effect; inconclusive means small, poorly fitted or top-dose-only effect, or another doubt; inactive means no such curve, though single readings can be large; an effect the other way counts as inactive or inconclusive. Unless noted, on the % scale 0 is the no-effect control and ±100 the full control effect; potency means the concentration at half of the fitted maximal effect.
SMILES,Tau fluor counter,TRb-SRC2 inh,TR SRC2 fluor cs,Tau fibril FP,Tau fibril ThT
O=C(Cn1c(-c2cccs2)cc2cc(F)ccc21)NCCCN1CCN(c2ccc(F)cc2)CC1,-25%,3%,-17%,-1%,-4%
COc1ccc(-c2ccc(C3C4C=CCC(C)C4C(=O)N3Cc3ccccc3)c(F)c2)cc1 (stereo unspecified),·,0%,-2%,·,·
CCCN(Cc1ccccc1)C(=S)Nc1ccc(OCC)cc1,-17%,3%,1%,1%,-10%
CC1=NN(c2ccccc2)C(=O)/C1=C\C=C1/N(C)c2ccccc2C1(C)C,?,-2%,-1%,?,2.2µM*
Cc1ccsc1C=C1C(=O)c2ccccc2C1=O,?,-2%,-8%,-2%,14µM*
COc1ccc(-c2nc(-c3ccccc3)c(-c3cc([N+](=O)[O-])ccc3C)[nH]2)cc1O,14µM*[quencher],0%,-5%,4%,?
Clc1ccc(C[n+]2csc3ccccc32)cc1,-12%,-9%,-1%,?,22µM*
OC(CNCCC1C=Nc2ccccc21)Cn1c2ccc(Cl)cc2c2cc(Cl)ccc21 (stereo unspecified),3.2µM*[quencher],-7%[53 µM],-1%[53 µM],?,?
CC(=O)Nc1sc(N/N=C\c2cccc(Cl)c2)nc1-c1cccs1,?,-2%,-3%,-6%,10µM*
COc1ccccc1N1CCN(C(=O)c2ccc3nc(-c4ccco4)c(-c4ccco4)nc3c2)CC1,-15%,5%,-3%,9%,?
Cc1ccc(NC(=O)Cn2c(O)c(N=NC(=O)c3cc([N+](=O)[O-])ccc3O)c3ccccc32)cc1,-10%,5%,-5%,7%,?
COc1ccccc1C(=O)NNC(=S)NC(=O)c1sc2ccccc2c1Cl,-21%,-12%,-2%,11%,7.1µM*
CCOC(=O)/C(=C/c1c[nH]c2ccccc12)NC(C)=O,-9%,-1%,-4%,-5%,?
O=C1N=c2ccccc2=C1c1sc(Nc2ccc(O)cc2)nc1O,14µM*[quencher],-1%,-16%,5%,2.2µM*
C=CCNC(=O)/C(C#N)=C\c1cc(Cl)c(O)c(OCC)c1,-11%,1%,4%,7%,?
C=COC(=O)c1sc2nc(C)cc(C)c2c1N,-3%,3%,-1%,7%,-11%
O=C1C2CC=CCC2C(=O)N1c1ccc(N2CCN(c3ccccn3)CC2)c([N+](=O)[O-])c1 (stereo unspecified),-28%,-2%,-1%,3%,14µM*
COc1cc(/C=N/NC(=O)c2cc(-c3cccs3)nc3ccccc23)ccc1O,18µM*[quencher],-3%,0%,3%,?
COC(=O)c1cc(S(=O)(=O)NCc2ccc(S(N)(=O)=O)cc2)oc1C,-11%,0%,-4%,1%,-7%
Cc1csc2nc(CCNS(=O)(=O)c3ccccc3)cn12,-6%,1%,-1%,6%,-7%
Cc1ccc2[nH]cc(C(c3ccccc3)c3cccs3)c2c1 (stereo unspecified),7.9µM*[quencher],-11%,-2%,?,?
CCC(=O)OCCNc1cc(SCCC(=O)OC)c2nonc2c1[N+](=O)[O-],?,-1%,?,?,7.9µM*
Cc1ccc(S(=O)(=O)N=C=O)cc1,·,-1%[201 µM],-2%[201 µM],·,·
CCN(C(=O)CSc1nc2ccccc2n1CC(=O)N(C)C1CCCCC1)c1ccccc1,3%,0%,-3%,3%,-4%
CCN=c1scc(-c2cccs2)n1/N=C/c1cc(OC)ccc1O,?,5%,-2%,?,?
SMILES,Tau fluor counter,TRb-SRC2 inh,TR SRC2 fluor cs,Tau fibril FP,Tau fibril ThT
CC1(C)CC(=O)C(CC2=C(O)CC(C)(C)CC2=O)=C(O)C1,-23%,-4%,-5%,40µM*,16µM*
O=[N+]([O-])c1ccc2c(c1)Cc1ccccc1-2,·,5%[201 µM],-6%[201 µM],·,·
O=C(O)c1cc2ncc(CCO)cn2n1,5%,-9%,0%,9%,2%
COc1cc(/C=C2\SC(c3ccc(C)cc3)=NC2=O)ccc1O,?,-2%,-6%,?,14µM*
CS/C(N)=N/N=C/c1c(O)ccc2ccccc12,?,-7%,-2%,5%,?
CC[N+]1=C(C)C(C)(C)c2cc(C)ccc21,0.71µM*[fluorescent],?,40µM*[fluorescent],?,3.5µM*
CC(C)Cn1[nH]c2c3c(ccc2c1=O)C(=O)c1ccccc1C3=O,?,10%,-4%,4%,14µM*
O=C(O)C1CN(C(=O)c2cccc(Br)c2)C1,-2%,1%,4%,-2%,0%
COc1ccc(S(=O)(=O)NCCc2sc(-c3ccccc3)nc2C)cc1F,-21%,2%,-1%,?,-6%
CCOc1ccc(Nc2nc(N)c(C(=O)c3ccccc3Cl)s2)cc1,16µM*[quencher],-2%,-2%,3%,?
CN1/C(=C/C=C(C#N)C#N)C=Cc2ccccc21,?,?,?,25µM*,?
O=C(O)c1ccc(NCCC2=CCCCC2)c([N+](=O)[O-])c1,-1%,1%,-2%,-1%,?
COc1cc2c(cc1OC)CN(C(=O)c1sc(-c3cnccn3)nc1C)CC2,-6%,-5%,-1%,-4%,-8%
CCc1cccc(NS(=O)(=O)c2cc(-c3cnc(C)o3)ccc2OC)c1,-17%,2%,0%,1%,-2%
CC1=NN(c2ccc([N+](=O)[O-])cc2)C(c2ccccc2)C1 (stereo unspecified),?,-8%,0%,2%,?
COC(=O)C1=C(C)NC(C)=C(C(=O)OC(C)C)[C@H]1c1cccc2nonc12,·,-3%[53 µM],-2%[53 µM],·,·
OC[C@@H]1[C@@H](c2ccccc2)C(c2cccc(Cl)c2)=NN1c1ccccc1,18µM*[quencher],-2%,-6%,?,?
Oc1ccc2ccccc2c1C=NC12CN3CCN(CN(C3)C1)C2,?,?,-24%,?,20µM*
CC(=O)c1ccc(NC(=O)CN2C(=O)/C(=C/C=C/c3ccccc3)SC2=S)cc1,?,0%,2%,1%,?

# Assay outcomes deposited in PubChem by National Center for Advancing Translational Sciences (NCATS).
